Data reported in PubChem BioAssay AID720580 (National Center for Advancing Translational Sciences (NCATS), 2013).
Hit rate of the full screen: of about 330,000 compounds, about 1,500 (0.45%) were called active. Inconclusive results (about 6%) are left out. This is one part of a sample in which actives are shown more often than they occur. Unmarked numbers belong to inactive results. The call rests on the fitted dose curve; tested in A549 cells.

Assay: qHTS for Stage-Specific Inhibitors of Vaccinia Orthopoxvirus: Venus Reporter Primary qHTS; further: nearly all actives have a fitted effect of over 30% in size
Details: Vaccinia virus Venus reporter expression, fluorescence; series mostly up to 36.5 µM; activity change, negative = inhibition: at the top concentration
On the % scale 0 is the no-effect control and ±100 the full control effect; potency means the concentration at half of the fitted maximal effect.

SMILES	activity change, negative = inhibition	Potency
O=C(Nc1ccccc1Cl)O/N=C(/c1ccccc1)c1ccccn1	-8.43%	–
C#CCOCCOCCOCCNc1nc(N2CCN(C(=O)[C@H](CCCCN)n3cc(CCC(=O)O)nn3)CC2)nc(N2CCN(C(=O)[C@H](CCCCN)n3cc(CC(C)O)nn3)CC2)n1 (some centres undefined)	-7.26%	–
C/C(=N\NC(=O)Cc1ccc(Cl)cc1)c1ccccn1	–	6.31 µM (active)
CC=CCn1c(SCCCc2ccccc2)nc2c1c(=O)[nH]c(=O)n2C	-14.7%	–
CC(C)C[C@@H]1Cc2[nH][nH]c(=O)c2[C@H](CCc2ccccc2)O1	-11.9%	–
Cc1cccc(-c2nnc(SC(C)C(=O)Nc3ccccc3)n2C)c1 (centres undefined)	-13.2%	–
CCOC(=O)N1C(=O)C[C@](Sc2ccc(C)cc2)(C(=O)OC)[C@H]1c1ccccc1	8.58%	–
CCOc1cc(N2CCOCC2)c(OCC)cc1NC(=O)c1cc(C)nc2ccccc12	-7.77%	–
O=[N+]([O-])c1ccc(F)cc1Oc1nc(-c2cccnc2)nc2ccccc12	–	5.01 µM (active)
Cc1[nH]n(-c2cccc(Cl)c2)c(=O)c1-c1ccc(Cl)cc1	–	28.2 µM (active)
CCc1nc2c(OCc3cccc(OC)c3)cccn2c1N(C)C(=O)C(C)C	-15.6%	–
CCc1nc2c(OCc3ccc(C(=O)OC)cc3)cccn2c1N(C)C(=O)C(C)C	-10.2%	–
COc1ccc(OC)c(NC(=O)C2(C)CCN2C(=O)Cc2ccccc2)c1 (centres undefined)	-2.79%	–
COc1cc2c(cc1OC)CN(CC(=O)Nc1ccc(F)cc1)CC2	-9.04%	–
CCOC(=O)N(C)c1c(CC)nc2c(OCc3ccccc3C(=O)OC)cccn12	-5.36%	–
CN(C(=N)N)c1ccc(/C=C2\C=Cc3ccccc32)cc1	-17.4%	–
COC(=O)[C@@]12C[C@@H](CC(=O)N3CCCCC3)C(=O)N(Cc3ccc4c(c3)OCO4)C1=CCC(C)(C)C2	-19.4%	–
CN(C)C1=C2C=CC=CC2/C(=C2/C=Cc3ccccc32)C=C1 (centres undefined)	-11.3%	–
CN(C)c1ccc(/C=C/C=C/c2ccnc3ccccc23)cc1	128%	–
Cc1cccc(C)c1NC(=O)CN1CCN(c2ccc(F)cc2)CC1	9.83%	–
CC(=O)c1cccc(-c2cnc3c(NC=O)cc(-c4cccc(C(=O)N(C)C)c4)cn23)c1	-4.87%	–
N#Cc1cccc(NC(=O)c2cc(C3CCCCN3C(=O)CCc3ccccc3)on2)c1 (centres undefined)	-6.64%	–

SMILES	activity change, negative = inhibition	Potency
C/C(=N\NC(=O)c1ccccc1F)c1ccccn1	-13.5%	–
COc1cc(NC(=O)c2[nH]cnc2C(N)=O)cc(C(=O)Nc2cccc(C(F)(F)F)c2)c1	–	10 µM (active)
CCOC(=O)c1cc2cc(OC)ccc2n1C1CCN(C)CC1	-26.8%	–
Brc1cccc[n+]1Cc1cccc(C[n+]2ccccc2Br)c1	-8.21%	–
CC(C)(C)CC(C)(C)NCC(O)COCCOc1ccc(Br)cc1 (centres undefined)	–	10 µM (active)
COc1ccc(Br)c(Cn2c(C)c(C(=O)NCc3cccs3)sc2=O)c1	-4.37%	–
COc1ccc(-c2nc(=N)sn2-c2ccccc2)cc1	-26.5%	–
Clc1ccc(Cn2ncc3c(NCc4cccnc4)ncnc32)cc1	–	8.91 µM (active)
CC(=O)c1cccc(-c2cnc3c(NC=O)cc(-c4ccc(N(C)C)cc4)cn23)c1	19.6%	–
COC(=O)C1(C(=O)OC)C/C=C\CN(S(=O)(=O)c2ccccc2[N+](=O)[O-])CCC1	5.58%	–
O=S1(=O)CC(N2CCN(c3ccccn3)CC2)CN1Cc1ccc(F)cc1 (centres undefined)	-8.95%	–
CN1CCN(c2ccc(NC(=O)c3cc(Cl)c4c(c3)OCCO4)cc2)CC1	-3.42%	–
O=c1c2ccccc2[nH]c(=S)n1-c1cccc(Cl)c1	-16.2%	–
CC(=O)/C(=N\Nc1ccc(Cl)cc1Cl)Sc1cccc2cccnc12	–	10 µM (active)
COc1ccc2c(c1)NC(=O)C2CC(=O)N1CCOc2c(cc(-c3cnc4ccccc4c3)cc2OC)C1 (centres undefined)	-10.6%	–
S=C(NCc1cccnc1)Nc1ccc(Cl)cc1Cl	-2.92%	–
CC(=O)c1ccc(-c2cnc3c(NC=O)cc(-c4cccc(NS(C)(=O)=O)c4)cn23)cc1	–	11.2 µM (active)
CCOc1ccc(S(=O)(=O)Nc2ccc(OC)nc2)cc1	-12.8%	–
CN1CCc2cc3c(cc2[C@H]1[C@@H]1OC(=O)c2c1ccc1c2OCO1)OCO3	-15.2%	–
OC(CBr)C[n+]1cccc2cc(Br)ccc21 (centres undefined)	-19.5%	–
CCN(CC)c1ncnc2c1ncn2[C@H]1CN(Cc2cccs2)C[C@@H](CO)O1	-4.26%	–
CCCCc1c(-c2ccc(Cl)cc2)ncn1CCc1ccccc1OC	-26.6%	–

SMILES	activity change, negative = inhibition	Potency
CN(Cc1cn(Cc2ccc(C(F)(F)F)cc2)nn1)C1CN(Cc2cn(Cc3ccc(C(F)(F)F)cc3)nn2)S(=O)(=O)C1 (centres undefined)	-28%	–
CC(C)Sc1nc(N)nc2c1ncn2C1OC(CO)C(O)C1O (centres undefined)	2.2%	–
Cc1ccc(C(=O)Nc2nc3ccc(Cl)cc3s2)o1	-7.19% [at 7.34 µM]	–
Cc1cccc(-n2c(C)cc(/C=N/NC(N)=S)c2C)c1	-19.7%	–
CCC(C)(O)C(=O)OC1C(=O)OC2CC3C(C)=CC(=O)C(O)C3(C)C3C4(O)OCC23C1C(C)C4O (centres undefined)	–	0.316 µM (active)
CC(C)C[C@H](NC(=O)Nc1cccc(C(F)(F)F)c1)C(=O)O	-0.745%	–
Cc1ccc(-c2nc(=N)sn2Cc2ccccc2)cc1	-10.9%	–
CC(C)(C)C1CCC(NC(=O)c2cnn3c2NC(=C2CC2)C=C3C(F)F)CC1 (centres undefined)	-29.1%	–
CCCc1ccc(C(O)c2ncc(-c3cccc(OC)c3)[nH]2)cc1 (centres undefined)	-7.29%	–
CC(=O)Nc1cccc(-c2cc(NC(C)=O)c3ncc(-c4ccccc4)n3c2)c1	-4.03%	–
Fc1cccc(Cc2c(-c3cccc(Cl)c3)nc3ccc(Br)cn23)c1	-4.21%	–
CCOc1ccc(NC(=O)CSc2nnc3c(n2)[nH]c2ccc(S(=O)(=O)N4CCOCC4)cc23)cc1	-23.5%	–
Nc1ncn(C2OC(CO)C(O)C2O)c(=O)n1 (centres undefined)	–	10 µM (active)
CCCCNC(=O)C[C@@H]1C[C@@]2(C(=O)OCC)CCC=C2N(Cc2cccc3ccccc23)C1=O	-13.2%	–
O=C(Nc1ccc(C(=O)N2CCOCC2)cc1)Nc1cccc(C(F)(F)F)c1	-15.9%	–
CCCCCNC(=O)Cc1ccc(OC)cc1	-18.1%	–
CC1=C(C(=O)Nc2ccccc2)SCCO1	-8.62%	–
COc1ccccc1Cc1c(-c2ccc(Cl)cc2)nc2ccc(Cl)cn12	-18.1%	–
O=C(NC1CCCC1)C1c2ccccc2OCC(=O)N1Cc1ccccc1 (centres undefined)	0.451%	–
Cn1c(=O)[nH]c(=O)c2c1nc(N1CCN(C(c3ccccc3)c3ccccc3)CC1)n2CCO	–	12.6 µM (active)
